Assay results published in PubChem BioAssay (NCATS).
Inconclusive results are not listed. Calls come from the whole dose curve; as a rule, active = well fitted curve in either direction with a large enough effect (not every such curve was filed as active); inconclusive = small, poorly fitted or top-dose-only effect, or another doubt; inactive = flat fitted curve, though single readings scatter.

Assay: AP1 Signaling Pathway (AID 357)
Conditions: ME-180 (cervical carcinoma) AP-1-bla reporter, EGF-induced, beta-lactamase ratio, 5 h; at 17.2 µM (top of the series) unless noted
Method in brief: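 AP-1-bla ME-180 cells with beta-lactamase reporter under AP-1 response element, stimulated with EC50 EGF; compounds titrated, 5 hours at 37 degrees Celsius. CCF4 read at 460/530 nm ratio; positive and negative modulators judged by AC50.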
% is set by controls: 0 for no effect and ±100 for the full control effect.

Activity change, negative = inhibition, inactive:
O=C(Oc1cccnc1)c1ccco1 7.51%
CCOC(=O)c1c(N)sc(=S)c2c1CCC2 -21.1%
Cc1c(O)c(CN2CCCC(C)C2)cc2c3c(c(=O)oc12)CCC3 (configuration not stated) 13.2%
CC(C)c1nc2n[nH]c(N)c2c2c1CCCC2 -8.5%
O=C(O)CC1SC(=Nc2cccc(C(F)(F)F)c2)NC1=O (configuration not stated) 7.22%
O=C1CCc2nc3ccccc3c(=O)n2N1 -6.16%
NS(=O)(=O)c1cc2c(cc1Cl)NC(C1C[C@H]3C=C[C@@H]1C3)NS2(=O)=O (some centres not stated) 4.88%
COc1ccc(OC)c(NC(=O)CSc2nnc(-c3ccco3)n2-c2ccc(C(=O)O)cc2)c1 -4.17%
COc1ccccc1C(=O)Nc1cc(Cl)ccc1O -12.2%
CCn1cc(/C=N/O)c(C)n1 -0.439%
CCOC(=O)c1c(C)n(C)c2ccc(OC)c(NC(=O)CN3CCN(Cc4ccccc4)CC3)c12 -11%
Cc1c(C)n(C(=O)CSc2nccn2C)c2ccccc12 14.1%
CC(=O)c1cc(C#N)c(SCC(=O)C(C)(C)C)nc1C -4.83%
CCOC(=O)c1[nH]c2ccc(OC)cc2c1NC(=O)CCN1CCCC(C)C1 (configuration not stated) -2.35%
N/C(=N\S(=O)(=O)c1ccc(Cl)s1)c1ccccc1 -2.33%
C=CCNc1nc(-c2ccc(O)c(C(N)=O)c2)cs1 -14.5%
Cc1sc(-n2c(C)ccc2C)c(C#N)c1C -5.35%
